Results taken from the supplement of paper PMC6555819.

Key:
Experiment in all cases: PBM binding z-score (relative to random genomic background probes); higher = stronger binding; sequences stand for … in GC…GCGATTGACAGCGTAGAATGAAGG
[1] = test system: RARb homodimer (NR concentration 270 nM)
In short: (§1)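 Probes were double-stranded and carried 34-nt variable regions with direct-repeat seeds, single-nucleotide variants, half-site ablations and random human genomic background sequences, printed on custom Agilent 4×180K protein-binding microarrays. Arrays were incubated 1 h with ligand-free nuclear receptor dimers in PBS pH 7.4, 2% milk, 0.02% Triton X-100, 1 mM DTT, 0.2 mg/mL BSA and 0.4 mg/ml salmon testes DNA. Antibodies against each partner (one per run) detected binding, and scanned fluorescence was regression-normalized. Binding z-scores use the random background probes as reference.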

[2] = test system: RARg:RXRa (NR concentration 270 nM, RXRa partner concentration 90 nM)
In short: as §1

[3] = test system: RARg homodimer (NR concentration 270 nM)
In short: as §1

[4] = test system: RXRa DBDmut IVT, anti-RXR (DBD mutation: RXRa K156A/R161A, NR concentration 90 nM)
In short: as §1

[5] = test system: RXRa homodimer (NR concentration 180 nM)
In short: as §1

[6] = test system: THRa:RXRa (NR concentration 90 nM, RXRa partner concentration 90 nM)
In short: as §1

[7] = test system: THRa homodimer (NR concentration 90 nM)
In short: as §1

[8] = test system: VDR homodimer (NR concentration 270 nM)
In short: as §1

Sequence | PBM binding z-score [1] | PBM binding z-score [2] | PBM binding z-score [3] | PBM binding z-score [4] | PBM binding z-score [5] | PBM binding z-score [6] | PBM binding z-score [7] | PBM binding z-score [8]
CAAACTAGGTCAAAGTTCAAAGTCGAGCCAACCA | 4.52 | 7.71 | 6.23 | 3.95 | 8.77 | 4.23 | 1.21 | 4.43
CGAACTAGGTCATTGACAGGAAAGTGAATAGTAA | 2.15 | 3.65 | 3.62 | 2.19 | 2.61 | 2.27 | 0.512 | 0.797
CCGACTGGGGCAGACAGGTTACCATACCATCCGG | 0.849 | 0.341 | 0.456 | -0.96 | 0.238 | -0.0397 | 0.0396 | -0.23
ACAGACAGGTGATTGAAGGTAACTCAGCTGGACG | -0.184 | 0.204 | 0.419 | -0.0738 | 0.195 | 1.92 | -0.247 | -0.308
ATCTCTAGGTCAAGTTCAGTGAAAGATCGATAGA | 3.89 | 4.93 | 5.92 | 2.98 | 3.73 | 3.44 | 2.16 | 3.44
CAAACTAGGTCAAGAGGTCCAAGTCCGCTTCCCG | 3.2 | 4.03 | 4.37 | 1.42 | 2.65 | 2.55 | 0.871 | 1.74
GGAACGAGTGCAAGTTGATAGCAGAGTTTGATGG | -0.0389 | -0.00885 | 0.227 | 3.42 | 0.155 | -0.241 | -0.787 | 2.87
TCAGACAGGTGTAGGTAACTCAGGTACGCAGTCG | 0.242 | 0.0352 | 0.143 | 1.07 | 0.607 | 0.923 | 0.621 | 0.47
AGAATGAGGTTATTGAGATCAGGGAATTGCGGTC | 1.07 | 1.43 | 0.831 | 2.21 | 2.16 | 2.45 | 1.01 | 1.28
GCGACTGGGGCATCAGCAGGTAACCATAACTTAA | 0.543 | 0.292 | 0.296 | 0.0904 | 0.119 | 0.856 | 0.168 | -0.668
TCAGACAGGTGAAGGTAAATCAGGTACGCAGTCG | 0.943 | 0.61 | 0.667 | 1.77 | 1.06 | 1.58 | 0.468 | 0.53
CTTACAGGGTCAGCTAGGCCAGAGTAGGGACGGC | 3.2 | 4.47 | 4.97 | 1.83 | 4.42 | 2.97 | 0.729 | 0.875
GCAGACAGGTGAAACGCAGTTAACTCAGGGTGGC | -0.134 | 0.384 | 0.0446 | -0.62 | 0.577 | 0.459 | -0.813 | -0.764
CCGACTGGGGCAAAGGTTACCCTACTCAGTACGA | 1.96 | 3.01 | 1.49 | -0.029 | 3.13 | 1.72 | 0.249 | 0.136
TCTAGTTGGTCAAAGGTCACACTCTCGAAATGCG | 5.1 | 6.72 | 5.71 | 1.96 | 7.91 | 4.01 | 2.1 | 2.53
GTACAAAGGTGAATAGGTCGTTGATGAGTAGGCG | 3.11 | 4.37 | 2.79 | 0.47 | 3.43 | 1.72 | -0.0459 | 0.65
TGAATGAGGTTATAAGATCAGAGAACGTTGCAAA | -0.136 | 1.39 | 0.985 | 0.35 | 1.74 | 1.55 | -0.514 | 0.234
TGAATGAGGTTAAAGATCAGCGAACGTGGCGTCG | 0.498 | 2.34 | 1.26 | 1.56 | 3.59 | 2.39 | 0.17 | 0.749
ATATGAAGGTTAGCTGGGGTCATTCAGACTAGGC | 4.37 | 4.69 | 3.82 | 1.97 | 6.06 | 5.24 | 3.38 | 5.65
TCTCGGAGGACACGCAGGTCAGAGCTTTCCAGAG | 2.81 | 2.47 | 3.04 | 0.783 | 1.05 | 2.63 | 1.06 | 1.2
AGTCAAAGTTCACTACGTAACGTAAGATTCAGCT | 3.36 | 4.55 | 5.09 | 4 | 3.76 | 1.4 | -0.394 | 3.71
ACAGATAGGTGATGAAGGTAACTCAGGCTATCAT | 0.0763 | 0.532 | 0.586 | -0.397 | 0.485 | 0.83 | -0.19 | -0.247
TCGAGTAGGGTAGTCGGGGCATTCAGCCAACATA | 0.403 | -0.271 | -0.538 | 0.261 | -0.197 | 0.368 | 0.185 | 0.229
GCTAGCAGGCCATTTGGGTCACTCCATGACGGGC | 1.6 | 0.733 | 1.19 | 0.0531 | 0.716 | 1.61 | 0.324 | 0.419
ACAGACACGTGATGAAGGTAACTCAGGCTATCAT | -0.0735 | 0.142 | 0.316 | 0.207 | 0.38 | 0.724 | 0.228 | -0.42
CCTAGTTGGTCAAGGTCACAGACGCTATAGGTAC | 4.33 | 4.74 | 5.11 | 2.16 | 4.88 | 4.13 | 4.27 | 3.55
GCTAGCAGGCCATTTGGGTCACACAATGACGGGC | 1.93 | 1.23 | 1.48 | -0.0753 | 1.2 | 2.03 | 0.818 | 0.18
ATATGTAGGTTATCGGGCCATTCAGTTTGCGCAT | 1.07 | 0.874 | 0.93 | 0.832 | 0.911 | 1.24 | 0.971 | 1.34
TCATATCGGTAAACAGGTGAAAGTCCGTAAGTTA | 0.664 | 0.475 | 0.211 | 1.26 | 0.834 | 0.552 | 0.248 | 0.533
